Drawing on PubChem BioAssay (NCI), this text covers growth for nine compounds.

Compounds without any hit were thinned out: in the full panel of roughly 83,000, 20% have a hit.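 Results are percent growth after 48 hours of single-concentration exposure. 100 means growth as in untreated cells, lower positive values show inhibition; negative values down to -100 show cell death.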 A number with no mark means an inactive call. The source made the active and inactive calls. The calls were made as follows: active = growth percent below 10; inactive = the rest.

The experiment has as its system HL-60(TB) leukemia. Briefly: NCI-60 one-dose screen, 48 h (100 = growth as untreated, 0 = no growth, -100 = all killed). The note with it: 10 µM unless noted.
For the compound `O=C([C@@H](COCc1ccccc1)N1C(=O)[C@@H](N2C(=O)OC[C@@H]2c2ccccc2)[C@H]1/C=C/c1ccccc1)N1CCC(CCN2CCCCC2)CC1`, the growth was 64.5%.

For the compound `O=[N+]([O-])c1cccc(-c2nc(-c3ccc(Cl)cc3Cl)cn2-c2ccccc2)c1`, the growth is 35.3%.

As to `CCOC(=O)c1noc2c1CCc1c-2cn(Cc2ccc(OC)cc2)c1-c1cc(OC)c(OC)c(OC)c1`, the growth was -25.5% (active). As to `C[C@@H]1N=C(c2ccc(Cl)cc2Cl)Nc2nc3ccccn3c2C1=O`, the growth is 0.461% (active). For `COc1ccc(/C=C/C(=O)c2cccc(B(O)O)c2)cc1O`, the growth was 4.3% (active). In the case of `NCCCNc1nc2ccccc2c2c(=O)c3cc(OC(F)(F)F)ccc3sc12` it was -41.5% (active); in that of `CCCCCCCCCCCCCCCCCC1=NC(C)(C)CN1CCO`, -62.2% (active).

Regarding `Nc1ncnc2c1CN(Cc1ccccc1)CC2`, the growth is 105%.

Turning to `CC1=CC(=O)c2cccc(NC3=NCCO3)c21`, the growth is 100%.
